Source: PubChem (several laboratories)
CYP2C19 inh: human CYP2C19 inhibition | CYP2C19 Supersomes, luciferin-H EGE luminescence, 30 min | inhibition, % at 5 µM | hit rate 21% among 96,000 | AID 778;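 active = CYP2C19 inhibition above a set limit at 5 µM in the primary screen, cut at about 50% in these data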;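 note: plate controls were negative control wells for no effect and 2.5 mM tranylcypromine positive control for full effect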
Measles CPE: protection of cells from measles virus; Measles virus-infected cells, CPE protection, absorbance; protection (pct of control), % at 4 µM; hit rate 1.5% among 140,000; AID 841; in the data active = protection mostly above about 24%, no sharp cut-off; inactive = mostly below about 26%
CYP2C9 inh: human CYP2C9 inhibition; P11712; AID 777; hit rate 20% among 96,000; CYP2C9 Supersomes, luciferin-H conversion, luminescence; inhibition, % at 5 µM;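 active = blocking of liver enzyme CYP2C9 beyond about 50% at 5 µM, limit read from the data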
Target sequence (P11712 whole entry, looked up): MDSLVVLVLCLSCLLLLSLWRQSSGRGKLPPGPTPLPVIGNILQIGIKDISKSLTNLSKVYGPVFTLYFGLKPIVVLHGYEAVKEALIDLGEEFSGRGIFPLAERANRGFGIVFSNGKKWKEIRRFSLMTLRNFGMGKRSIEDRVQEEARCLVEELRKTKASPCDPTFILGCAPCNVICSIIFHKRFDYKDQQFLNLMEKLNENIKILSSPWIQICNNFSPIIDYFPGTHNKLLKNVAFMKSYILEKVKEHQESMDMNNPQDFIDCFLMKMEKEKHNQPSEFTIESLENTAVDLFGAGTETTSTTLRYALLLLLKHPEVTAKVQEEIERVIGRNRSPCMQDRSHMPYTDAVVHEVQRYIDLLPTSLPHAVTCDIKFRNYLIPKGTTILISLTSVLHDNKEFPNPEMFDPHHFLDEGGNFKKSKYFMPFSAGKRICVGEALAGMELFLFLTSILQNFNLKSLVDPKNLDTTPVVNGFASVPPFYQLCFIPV
CYP2C9 act: CYP2C9 (human) activation | P11712 | recombinant CYP2C9, luciferin-H conversion, luminescence; stronger effect = higher value; factor 1 = untreated enzyme, 0 = blocked | activation factor at 5 µM | hit rate 1.4% among 96,000;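 active = activation factor of 2 or more for CYP2C9 at a 5 µM dose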;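 note: 0 = sulfaphenazole-blocked wells and 1 = vehicle-only wells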
CYP2C19 activ: cytochrome P450 2C19 (human) activation. recombinant CYP2C19, luciferin-H EGE luminescence; stronger effect = higher value; 0 = fully inhibited enzyme, 1 = untreated enzyme. activation factor at 5 µM. 96,000 tested, under 10 active. AID 1025;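 active = activation factor of at least 2 at 5 µM in the primary screen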;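 note: 0 = wells with 2.5 mM tranylcypromine and 1 = vehicle-only wells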
* = called active by the depositor; . = not tested or not shown. In the library only some 22% were active in any assay of this set; here they are far more common.

SMILES	CYP2C19 inh	Measles CPE	CYP2C9 inh	CYP2C9 act	CYP2C19 activ
O=C(CSc1c(Cl)cccc1Cl)N1CCC(c2nc3ccccc3s2)CC1	0	5	28	0.7	1
CC(C)(C)n1nnnc1C(c1cccnc1)N(Cc1ccccc1)Cc1ccco1 (stereo not drawn)	44	23	73*	0.3	0.6
COc1ccc(-n2c(SCC(=O)Nc3cc(C)on3)nc3c(c2=O)SCC3)cc1	.	9	.	.	.
Cc1cc(OC(=O)Cc2cccc3ccccc23)c([N+](=O)[O-])c(=O)[nH]1	.	22	.	.	.
COc1ccc(NC(=O)COC(=O)c2ncc(Cl)c(Cl)c2Cl)c(OC)c1	.	15	.	.	.
Cc1c(C(=O)N2CCc3ccccc32)cnn1C	.	8	.	.	.
CC(C(=O)O)C1SC(=O)NC1=O (stereo not drawn)	-15	11	1	1	1.2
CCCCOc1ccccc1-c1cc(C(=O)O)[nH]n1	-12	5	0	1	1.1
CCS(=O)(=O)N1CCC(C(=O)N2CCc3ccccc3C2)CC1	60*	3	-20	1.2	0.4
O/N=C1/CCc2nonc2/C1=N/O	-11	0	-5	1.1	1.1
O=C(Nc1ccc(Cl)c(Cl)c1)Nc1ccccc1NS(=O)(=O)c1cccs1	.	5	.	.	.
COc1ccc(C(=O)OC(C)C(=O)Nc2cc(C(F)(F)F)ccc2Cl)c(OC)c1OC (stereo not drawn)	.	24	.	.	.
Oc1ccc2oc3c(c2c1/C=N/n1cnnc1)CCCC3	48	5	63*	0.4	0.5
O=C(Cc1cn2ccsc2n1)NCCc1ccc(F)cc1	72*	4	4	1	0.3
CCCn1nnc(NC(=S)NC(=O)CC)n1	71*	6	8	0.9	0.3
COc1ccccc1CCn1c(N)c(C#N)c2nc3ccccc3nc21	38	12	55*	0.4	0.6
Cc1cccc(C)c1NC(=S)NC(=O)CCc1ccccc1	50*	14	32	0.7	0.5
NCCCCCc1nnc(SC/C=C/c2ccccc2)o1	12	12	12	0.9	0.9
Cc1ccc(CCNC(=O)C2CCCN(c3nc4ccccc4o3)C2)cc1 (stereo not drawn)	61*	5	50*	0.5	0.4
N#Cc1cc2c(nc1SCC(=O)Nc1sc3c(c1C#N)CCC3)CCCC2	3	29	19	0.8	1
COc1cc2c(cc1OC)CN(C(=O)c1ccc(OC)c(S(=O)(=O)N3CCOCC3)c1)CC2	7	5	21	0.8	0.9
COCCOC(=O)C1=C(C)Nc2cc(=O)[nH]c(=O)n2C1c1cccc([N+](=O)[O-])c1 (stereo not drawn)	.	5	.	.	.
CCOc1ccccc1NS(=O)(=O)c1ccc(Br)s1	95*	4	26	0.7	0.1
COCCNC(=O)C(c1cccs1)N(Cc1cccs1)C(=O)Cn1nnc2ccccc21 (stereo not drawn)	.	6	.	.	.
Cc1ccc(S(=O)(=O)N/N=C/c2cnn(C)c2C)cc1	32	4	37	0.6	0.7
SMILES	CYP2C19 inh	Measles CPE	CYP2C9 inh	CYP2C9 act	CYP2C19 activ
CCOC(=O)N1CCC(NC(=O)c2cccc3c2C(=O)N(CCOC)C3)CC1	34	1	88*	0.1	0.7
COc1cccc(N2CC(C(=O)NC3CCCCC3)CC2=O)c1 (stereo not drawn)	-3	0	-128	2.3*	1
COc1ccc(S(=O)(=O)N2CC3CCCN3c3ccc(C(F)(F)F)cc32)cc1 (stereo not drawn)	73*	3	32	0.7	0.3
Cc1ccc(S(=O)c2ccc(C)cc2)cc1	32	13	2	1	0.7
CCOC(=O)c1cc(-c2ccccc2)sc1NC(=O)C(C)C	.	21	.	.	.
Cc1ccc(OCc2nc(C#N)c(NCc3ccco3)o2)cc1	90*	2	100*	0	0.1
C=CCn1c(SCC(=O)Nc2c(C)n(C)n(-c3ccccc3)c2=O)nc2sc(C)c(-c3ccccc3)c2c1=O	12	5	24	0.8	0.9
CCn1c(SCc2cccc(C(F)(F)F)c2)nnc1-c1ccco1	.	5	.	.	.
CCCCCCCOC(=O)c1ccc(OC(=O)c2cccnc2)cc1	13	22	17	0.8	0.9
Cc1cc(C)cc(N(CC(=O)NCc2cccnc2)S(C)(=O)=O)c1	64*	7	10	0.9	0.4
CCOc1ccc(CCNC(=O)c2cc3sccc3n2C)cc1OCC	94*	13	67*	0.3	0.1
O=C1CN(C(=O)c2ccc(Br)o2)C(c2ccccc2)c2cc(Cl)ccc2N1 (stereo not drawn)	86*	29	100*	0	0.1
CCCNS(=O)(=O)c1ccc(Oc2ncc(C(F)(F)F)cc2Cl)cc1	87*	11	67*	0.3	0.1
Cc1ccc(S(=O)(=O)N(C)CC(=O)Nc2ccncc2)cc1	100*	13	63*	0.4	0
C=CCn1c(-c2cccnc2Cl)nc2cc(Cl)c(Cl)cc21	43	13	57*	0.4	0.6
CCOC(=O)C(NCCCO)c1ccccc1 (stereo not drawn)	6	30	5	1	0.9
O=C1C2C3CC(C(Br)C3Br)C2C(=O)N1c1ccccn1 (stereo not drawn)	62*	23	9	0.9	0.4
CCNC(=O)C1CC(=O)N(c2ccc(Br)cc2)C1 (stereo not drawn)	70*	2	7	0.9	0.3
COCCN(C(=O)Cc1cccs1)c1nnc(-c2ccncc2)s1	98*	11	73*	0.3	0
O=c1c2c3c(sc2ncn1/N=C/c1ccccc1)CCCC3	.	34	.	.	.
N#Cc1ccccc1Sc1ccccc1C(=O)OCC(=O)N1CCN(C(=O)c2ccco2)CC1	25	1	77*	0.2	0.7
Cc1cc(C(=O)CSc2nnnn2-c2ccc(O)cc2)c(C)n1Cc1ccc2c(c1)OCO2	99*	4	25	0.7	0
COc1ccc(C)cc1-n1nnnc1SCc1csc(C)n1	99*	7	73*	0.3	0
COc1cccc(CN(Cc2cccnc2)S(=O)(=O)c2ccc(-n3cnnn3)c(C)c2)c1OC	78*	7	44	0.6	0.2
Fc1ccc(C2CC(c3ccco3)n3ncnc3N2)cc1 (stereo not drawn)	.	19	.	.	.
Cc1ccccc1-n1c(SCc2c(C)noc2C)nnc1-c1ccncc1	78*	23	51*	0.5	0.2
Cc1cc(SCNC(=O)c2ccccc2)ncn1	20	8	-7	1.1	0.8
O=C1N(CC(=O)N2CCc3ccccc32)CCN1Cc1ccc(Cl)cc1	19	5	-134	2.3*	0.8
